Compounds with a hit are over-represented: about 1.2% of the library has one in this group of screens.
VDR inh = blocks the human vitamin D receptor | VDR-SRC2-3 peptide fluorescence polarization, 2 h | Potency, µM, most hits filed as inhibitors | hit rate 0.93% among 400,000 | AID 504847
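The screen uses fluorescence polarization to detect compounds that interfere with recruitment of the SRC2-3 coactivator peptide to VDR; plates are read after 2 h at room temperature.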
TRb-SRC2 inh = inhibitors of human thyroid hormone receptor beta-SRC2 interaction. P10828. TRbeta-SRC2 peptide binding, fluorescence polarization; receptor liganded with 1 µM T3. Potency, µM (titrated, usually from 106 µM), actives largely listed as inhibitors. hit rate 0.065% among 280,000. AID 1469; note: nearly all actives have a fitted effect of over 50% in size
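Compounds were added to 0.6 uM TRb ligand-binding domain and 20 nM Texas Red-labeled SRC2 peptide in Tris buffer containing 1 uM T3, incubated 5 hr at ambient temperature, then read by fluorescence polarization.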
GCN5L2 inh = blocks human GCN5L2 histone acetyltransferase; Q92830; hit rate 0.21% among 390,000; GCN5L2 HAT assay, ThioGlo1 CoA-SH fluorescence; Potency, µM (highest dose often 58.9 µM), hits mostly inhibitors; AID 504327
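qHTS, 1536-well. 20nM enzyme, pH 7.5 HEPES/EDTA/Tween-20 buffer; 15 min compound preinc., RT. Start: 75uM H3(1-25), 70uM AcCoA, 50uM ThioGlo1. Read Ex340/Em540 at t=0 (autofluorescence flag) and t=20 min.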
TR SRC2 fluor cs = alters Texas Red total fluorescence, flagging assay interference; TRb/SRC2 Texas Red total fluorescence interference; Potency, µM (top dose mostly 106 µM); hit rate 0.29% among 280,000; AID 1479; active = well fitted curve in either direction with a large enough effect; inconclusive = small, poorly fitted or top-dose-only effect
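Human TRβ ligand-binding domain (0.6 uM) and Texas Red SRC2 peptide (20 nM) in Tris buffer with 1 uM T3 and 5% DMSO were incubated with pinned compound for 5 hr at ambient temperature. Total fluorescence was computed as S + 2P (555/632 nm).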
GoLoco inh red = RGS12 GoLoco-Gai1 interaction inhibition | Potency, µM (top dose mostly 61.6 µM), usual class: inhibitors | Gai1:RGS12 GoLoco peptide FP, rhodamine, 10 min | AID 880 | P63096 | hit rate 0.44% among 230,000; active = well fitted inhibition curve with a large enough effect, not every such curve was filed as active; inactive = no such curve, though single readings can be large or run the other way; note: nearly all actives have a fitted effect of over 30% in size
VDR inh confirm = confirmation of human vitamin D receptor inhibitors; hit rate 89% among 840; Potency, µM, actives largely listed as inhibitors; shares compounds with VDR inh; AID 602199; VDR-coactivator inhibition assay, qHTS confirmation
VDR FP = confirmation of human VDR-coactivator binding inhibitors, fluorescein label; hit rate 48% among 840; Potency, µM (doses to about 57.1 µM), usual class: inhibitors; VDR-coactivator binding, fluorescein fluorescence polarization; shares compounds with VDR inh; AID 602200
VDR bla reporter = confirmation of human vitamin D receptor inhibitors in reporter cells | shares compounds with VDR inh | VDR beta-lactamase reporter cells, FRET ratio; cells co-treated with VDR agonist LG190178 | Potency, µM (doses to about 46.1 µM), usual class: inhibitors | hit rate 23% among 840 | AID 602202
VDR viability = cell toxicity, VDR inhibitor hit counter-screen. shares compounds with VDR inh. cytotoxicity counter-screen, cell viability, qHTS. Potency, µM (top dose mostly 48.3 µM), hits mostly cytotoxic. hit rate 18% among 840; note: nearly all actives have a fitted effect of over 75% in size
Numbers stand for hits; [ ] = another dose, or the depositor's remark. Unless noted, calls come from the whole dose curve; as a rule, active = well fitted curve in the direction sought with a large enough effect; inconclusive = small, poorly fitted or top-dose-only effect, or another doubt; inactive = no such curve, though single readings can be large; an effect the other way counts as inactive or inconclusive.

How did CCCc1nnc(NC(=O)c2nc(S(=O)(=O)Cc3cccc(C)c3)ncc2Cl)s1 do in these assays?
VDR inh: 14µM; GCN5L2 inh: inactive; VDR inh confirm: 6; VDR FP: inconclusive; VDR bla reporter: 12µM; VDR viability: 16µM

Results for COc1ccc(CCn2c3c(c(=O)[nH]c2=S)CN(CC(C)C)CN3)cc1OC ?
VDR inh: inactive

How did O=[N+]([O-])c1ccccc1-c1ccc(C(=S)N2CCCC2)o1 do in these assays?
VDR inh: 40µM; TRb-SRC2 inh: inactive; GCN5L2 inh: inactive; TR SRC2 fluor cs: inactive; GoLoco inh red: inactive; VDR inh confirm: 21; VDR FP: inconclusive; VDR bla reporter: inactive; VDR viability: inactive

What do the screens show for `COc1ccc(C(=O)/C=C/Sc2nc3ccccc3o2)cc1`?
VDR inh: 18µM; TRb-SRC2 inh: inactive; GCN5L2 inh: inactive; TR SRC2 fluor cs: inactive; GoLoco inh red: inactive; VDR inh confirm: 6; VDR FP: 3.2µM; VDR bla reporter: 21µM; VDR viability: 21µM

What do the screens show for `CCCCCCCCOc1c(OC)cc(/C=C/C(=O)N2CCN(c3ccc(C)c(C)c3)CC2)cc1OC`?
VDR inh: inactive; TRb-SRC2 inh: inactive; GCN5L2 inh: inactive; TR SRC2 fluor cs: inconclusive

Results for C=C(C)C(=O)OCCOCCOCCOC(=O)C(=C)C ?
TRb-SRC2 inh: inactive; TR SRC2 fluor cs: inactive

How did CCSC1=NC(C)(C)C=C(/C=C/c2ccc(Cl)cc2Cl)N1 do in these assays?
VDR inh: inconclusive; TRb-SRC2 inh: inactive; GCN5L2 inh: inconclusive; TR SRC2 fluor cs: inactive; GoLoco inh red: inactive; VDR inh confirm: 14; VDR FP: 16µM; VDR bla reporter: 23µM; VDR viability: inconclusive

How did O=C1S/C(=C/c2ccc(N3CCOCC3)o2)C(=O)N1Cc1ccc(F)cc1 do in these assays?
VDR inh: inconclusive; TRb-SRC2 inh: inactive; GCN5L2 inh: inactive; TR SRC2 fluor cs: inactive; GoLoco inh red: inactive

Results for Cc1ccc(C(=O)CCS(=O)(=O)c2ccc(Br)cc2)cc1 ?
VDR inh: inactive; GCN5L2 inh: inconclusive

Results for Cc1ccc(C(=O)NC2(O)C(=O)c3ccccc3C2=O)cc1C ?
VDR inh: 10µM; TRb-SRC2 inh: inactive; GCN5L2 inh: inactive; TR SRC2 fluor cs: inactive; GoLoco inh red: inactive; VDR inh confirm: inconclusive; VDR FP: inconclusive; VDR bla reporter: inactive; VDR viability: inactive

What do the screens show for `Cc1ccc(N2NC(=O)/C(=C\c3cc4c(cc3[N+](=O)[O-])OCO4)C2=O)cc1C`?
VDR inh: 50.1µM; TRb-SRC2 inh: inactive; GCN5L2 inh: inactive; TR SRC2 fluor cs: inactive; GoLoco inh red: inactive; VDR inh confirm: 11.9; VDR FP: inconclusive; VDR bla reporter: inconclusive; VDR viability: inactive

What do the screens show for `Nc1c(Br)cc(Br)c2cccnc12`?
VDR inh: inactive

What do the screens show for `CCCN1CNc2c(c(=O)[nH]c(=S)n2CCc2cc(OC)ccc2OC)C1`?
VDR inh: inactive

Results for CCN(CC)CC[n+]1ccc2c(C)c3[nH]c4ccccc4c3c(C)c2c1 ?
GoLoco inh red: inactive[14.2 µM]

What do the screens show for `CCOC(=O)C1=C(CN(CC)Cc2ccccc2)NC(=O)NC1c1ccc(OC(C)C)cc1` (configuration not stated)?
VDR inh: inactive; TRb-SRC2 inh: inactive; GCN5L2 inh: inactive; TR SRC2 fluor cs: inactive

What do the screens show for `COC1=C(C)C(O)=C(C(=O)/C=C/c2ccccc2)C(=O)C1(C)C`?
VDR inh: 20µM; TRb-SRC2 inh: inactive; GCN5L2 inh: inactive; TR SRC2 fluor cs: inactive; GoLoco inh red: inactive; VDR inh confirm: 17; VDR FP: 20µM; VDR bla reporter: inconclusive; VDR viability: inactive

Results for COc1cc(/C=C2/C(=N)N3C(=NC2=O)SN=C3S(C)(=O)=O)ccc1OS(=O)(=O)c1ccccc1 ?
GCN5L2 inh: inactive

Results for CC(C)C[C@H](N)c1nnc(S(=O)(=O)Cc2ccc(F)cc2)o1 ?
VDR inh: 32µM; TRb-SRC2 inh: inactive; GCN5L2 inh: inactive; TR SRC2 fluor cs: inactive; GoLoco inh red: inactive; VDR inh confirm: inconclusive; VDR FP: 20µM; VDR bla reporter: inconclusive; VDR viability: inconclusive

Results for CCOC(=O)CSC1=NC(=O)/C(=C\c2ccc(OC(C)=O)cc2)S1 ?
VDR inh: 20µM; TRb-SRC2 inh: inactive; GCN5L2 inh: inactive; TR SRC2 fluor cs: inactive; GoLoco inh red: inactive; VDR inh confirm: 13; VDR FP: inconclusive; VDR bla reporter: inconclusive; VDR viability: inconclusive

What do the screens show for `O=C(Nc1ccc2ccccc2c1)c1nc(S(=O)(=O)Cc2ccccc2F)ncc1Cl`?
VDR inh confirm: 3.5; VDR FP: 3.5µM; VDR bla reporter: 18µM; VDR viability: 19µM

What do the screens show for `CC(=O)OC1CC(OC(C)=O)[C@]2(C)C(CC(O)[C@]3(C)C2CC[C@@]2(C)C(c4ccoc4)OC(=O)C4O[C@]432)C1(C)C` (some centres not stated)?
VDR inh: inactive; TRb-SRC2 inh: inactive; GCN5L2 inh: inactive; TR SRC2 fluor cs: inactive; GoLoco inh red: inactive

Results for C=CS(=O)(=O)c1c2cc(OC)ccc2nc2ccc(OC)cc12 ?
VDR inh: 50µM; VDR inh confirm: 24; VDR FP: 14µM; VDR bla reporter: inconclusive; VDR viability: inconclusive

Results for N#C/C(=C1\C(=O)Nc2c(Cl)cc(Cl)cc21)c1nnc2n1CCCCC2 ?
VDR inh: 28.2µM; TRb-SRC2 inh: inconclusive; GCN5L2 inh: inactive; TR SRC2 fluor cs: inactive; GoLoco inh red: inactive; VDR inh confirm: 6.7; VDR FP: 25.1µM; VDR bla reporter: inactive; VDR viability: inactive

Results for CN(C)CC(CN(C)C)c1ccccn1 ?
GoLoco inh red: inactive[14.2 µM]

Results for CC(C)Sc1nc2c(c(=O)[nH]c(=O)n2C)n1Cc1ccccc1 ?
VDR inh: inactive; GCN5L2 inh: inactive

How did CC(=O)C1=C(c2ccc(Br)cc2)C(=O)c2ccccc2C1=O do in these assays?
VDR inh: 25.1µM; TRb-SRC2 inh: inactive; GCN5L2 inh: inactive; TR SRC2 fluor cs: inactive; GoLoco inh red: inactive; VDR inh confirm: 5.01; VDR FP: 7.94µM; VDR bla reporter: 2.91µM; VDR viability: 8.44µM

What do the screens show for `CCCOc1ccc(/C=C2/C(=O)ON=C2C)cc1OCC`?
VDR inh: inconclusive; GCN5L2 inh: inactive; VDR inh confirm: 13; VDR FP: 7.1µM; VDR bla reporter: inconclusive; VDR viability: inactive

High-throughput results (PubChem BioAssay)
